# Screens deposited in PubChem BioAssay by several laboratories.
# Hits are enriched below; roughly 3.3% of the tested compounds scored in any of these assays.
# SMARCA2 act – SMARCA2 function activation, primary screen; MG213 cells, MMTV-luciferase reporter, dexamethasone, overnight; activation, % at 9.1 µM; 370,000 compounds, 1% hits; AID 652017; in the data active = activation above about 7.8%;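 note: 0% = vehicle wells and 100% = reference activator wells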
# Gli-Sufu block – Gli-Sufu pathway antagonism. Sufu-KO-LIGHT fibroblasts, Gli luciferase reporter luminescence. inhibition, % at 5 µM. 340,000 compounds, 0.74% hits;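 active = inhibition above about 55%, limit read from the data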;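 note: 0% = DMSO-treated cells and 100% = wells with medium but no cells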
# esBAF inh – SWI/SNF esBAF complex inhibition. reporter increase, % at 12.5 µM. mouse ES cells, Bmi1-luciferase knock-in reporter, 24 h; 100% = twice the neutral-well signal. 350,000 compounds, 2% hits. AID 602393; in the data active = activation above about 40%; inconclusive = no clear call, values can overlap the other calls;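 note: 0% = median of the plate's neutral control wells and 100% = double that signal; a rise in the Bmi1 reporter signal indicates esBAF inhibition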
# Jurkat NFkB inh – inhibitors of the PMA/ionomycin-induced NF-kB reporter in Jurkat cells | inhibition, % at 4 µM | 330,000 compounds, 0.53% hits | PMA/ionomycin-induced NF-kB luciferase reporter, luminescence; in the data active = inhibition above about 50%
# 697 NFkB inh – lowers PMA/ionomycin-induced NF-kB signal in 697 B cells | 697 B-cell NF-kB luciferase reporter, 16 h | inhibition, % at 4 µM | 330,000 compounds, 0.33% hits | AID 435022; in the data active = inhibition above about 35%
# The depositor's hits bear a star; ? = inconclusive; . = no result given.
SMILES,SMARCA2 act,Gli-Sufu block,esBAF inh,Jurkat NFkB inh,697 NFkB inh
CC(=O)Oc1ccccc1/C=C/c1ccc2ccccc2[n+]1C,7,8,65*,-45,-10
COc1ccc2[nH]c3c(NCCC4=CCCCC4)ncnc3c2c1,-6,68*,.,.,.
Clc1ccccc1-c1csc(Nc2cccnc2)n1,-1,-16,63*,-44,-26
CCCn1c(=O)c2ccccc2n2c(SCc3nc4ccccc4s3)nnc12,3,-18,42*,-71,-140
O=C(Cc1ccc(Cl)cc1)Nc1ccc(NC(=O)c2cccs2)cc1,1,-9,.,-13,-24
COc1ccc(/C=N/NC(=O)c2ccccc2O)cc1Cn1cc(Cl)cn1,2,47,19,-5,21
C[C@@H]1CN([C@H](C)CO)C(=O)c2cc(NS(=O)(=O)c3ccc(F)cc3)ccc2O[C@@H](C)CCCCO[C@@H]1CN(C)S(=O)(=O)c1ccccc1,.,.,4,.,.
O=C(c1cc(COc2cccc(C(F)(F)F)c2)on1)N1CCCC1,3,.,70*,.,.
COc1ccc(S(=O)(=O)Nc2ccc3c(c2)C(=O)N([C@@H](C)CO)C[C@@H](C)[C@@H](CN(C)CC2CC2)OCCCC[C@@H](C)O3)cc1,.,.,1,.,.
CO[C@@H]1CN(C)C(=O)c2cc(NC(=O)c3cnccn3)ccc2OC[C@H](C)N(C(=O)C2CC2)C[C@@H]1C,.,.,-1,.,.
O=C(CSc1nnc(-c2cccc(F)c2)o1)N1CCCC1,3,14,44*,-21,1
O=C(NC(=S)Nc1cccc([N+](=O)[O-])c1)c1ccco1,8,-28,49*,-12,-19
c1ccc(CNc2ncnc3c2cnn3-c2ccccc2)cc1,4,-56,?,26,-103
Cc1nc(N)sc1C(=O)Nc1ccccc1,-1,-33,19,-51,-65
COc1ccccc1OCc1cc(C(=O)N2CC3C[C@@H]4CC2C[C@H](C3)C4)no1,4,5,63*,-83,-96
CCC(C)c1ccc(Nc2ncccc2C#N)cc1 (stereo not drawn),5,-22,81*,-57,-58
CCC(=O)Nc1cccc(-c2ccc(N3CCN(C)CC3)nn2)c1,.,-39,41*,-110,-58
COc1ccccc1NC(=O)/C=C\c1ccco1,3,-2,54*,-11,-4
CCOc1ccc2nc(SCC(=O)NC3CC3)sc2c1,5,-5,8,-30,-6
COc1ccc(NC(=O)C/C(C)=N/NC(=O)c2cccs2)c([N+](=O)[O-])c1,7,30,2,11,13
Cc1cccc(CSCCNC(=O)CSCc2ccc([N+](=O)[O-])cc2)c1,-4,1,-6,-14,-7
O=C(Nc1ccccc1F)N[C@@H]1CC[C@H](CCNC(=O)C2CCCCC2)O[C@H]1CO,.,.,-3,.,.
Cn1c(C(=O)N2CCCC(C(=O)O)C2)cc2sccc21 (stereo not drawn),1,5,8,-23,8
CCOc1nc(-c2ccccc2)ccc1-c1noc(-c2cccs2)n1,-4,-2,0,-5,-17
OC1CCC2CN3CCc4c([nH]c5ccccc45)C3CC2C1 (stereo not drawn),1,.,62*,.,.
SMILES,SMARCA2 act,Gli-Sufu block,esBAF inh,Jurkat NFkB inh,697 NFkB inh
O=S(=O)(N[C@H]1CC[C@H](CCn2cc(-c3cccc(F)c3)nn2)O[C@@H]1CO)c1ccccc1,.,.,1,.,.
CC(C)(C)N1CC(COc2ccccc2)OC1=O (stereo not drawn),-1,-6,62*,-20,10
COc1ccc(C2C3=C(CC(C)(C)CC3=O)Nc3cc4c(cc32)OCO4)cc1 (stereo not drawn),-1,12,.,-4,11
CCOc1ccccc1C(=O)Nc1cccc(-c2ccc(N3CCOCC3)nn2)c1,2,-74,63*,-105,-98
O=C(COC(=O)c1n[nH]c2ccccc12)Nc1ccccc1F,2,-8,123*,-58,-63
CCOC(=O)c1ccc(/[N+]([O-])=C/c2ccccc2)cc1,4,-40,53*,-8,-33
Clc1ccc(-c2cc3nc(NCc4cccc(Cl)c4)ccn3n2)cc1,2,.,76*,.,.
Cc1ccc(NC(=O)c2ccc(COc3ccccc3)o2)nc1,3,-6,21,-18,0
COc1ccc(-c2cc(C(=O)N3CCCCCC3)no2)cc1,2,-132,-9,-115,-154
Cc1cc2oc(C(=O)Nc3nonc3C)c(C)c2cc1Cl,0,-13,44*,-46,11
CCOC(=O)c1sc(Nc2ccccc2Cl)nc1C,3,-51,65*,-66,-70
COc1ccc(CN(C)C[C@H]2Oc3ccc(NS(C)(=O)=O)cc3CC(=O)N([C@@H](C)CO)C[C@H]2C)cc1,.,.,-4,.,.
Cc1ccc(-c2cnc3c(c2)C(=O)N([C@H](C)CO)C[C@H](C)[C@@H](CN(C)C(=O)Cc2ccccc2)O3)cc1,.,.,-3,.,.
CCCN(C)C[C@@H]1Oc2ncc(-c3ccccc3)cc2C(=O)N([C@@H](C)CO)C[C@H]1C,.,.,-3,.,.
CCOC(=O)C1CCN(C(=O)c2cc(COc3ccc(OC)c4ccccc34)on2)CC1,5,-1,57*,-86,-111
COc1cc(Cl)ccc1OCc1cc(C(=O)NC(C)Cc2cnccn2)no1 (stereo not drawn),4,-85,67*,-117,-98
COc1cc(CO)ccc1OCc1ccc(Cl)nc1,4,-41,57*,-62,-70
C[C@@H]1CN([C@H](C)CO)C(=O)c2cc(C3=CCCCC3)cnc2O[C@H]1CN(C)C(=O)CN1CCOCC1,.,.,4,.,.
COc1cc(C#Cc2ccc3cc(CCO)oc(=O)c3c2)cc(OC)c1,4,-76,58*,-19,-139
C/C(=N\O)c1cccc(Br)c1,-3,-4,-3,2,5
CC(=O)c1sc(NCc2ccccc2)nc1C,0,-12,21,-29,-29
OCCn1c(-c2ccc3c(c2)OCO3)csc1=Nc1ccccc1,-2,-24,78*,-33,-95
CCSc1nc(N)c2c(C)c(C)sc2n1,4,-7,.,-10,-14
O=C(CN1CCOCC1)NCC[C@H]1CC[C@@H](NC(=O)Nc2ccc(C(F)(F)F)cc2)[C@@H](CO)O1,.,.,-2,.,.
C[C@H](CO)N1C[C@H](C)[C@@H](CN(C)CC2CCCC2)Oc2cc(Br)ccc2S1(=O)=O,.,.,-6,.,.
SMILES,SMARCA2 act,Gli-Sufu block,esBAF inh,Jurkat NFkB inh,697 NFkB inh
COc1ccc(/C=C/C2=NC(=C\N(C)C)/C(=O)O2)cc1,5,7,51*,-10,-19
O=C(NCc1cccnc1)c1c[nH]c2cc3c(cc2c1=O)OCCO3,-4,7,62*,13,-16
CCN(CC)c1ccc(/C=N/NC(=O)OC(C)(C)C)cc1,4,-38,70*,-73,-52
C[C@@H]1CCCCO[C@H](CN(C)C(=O)Nc2ccccc2)[C@H](C)CN([C@@H](C)CO)C(=O)c2cc(NC(=O)Nc3ccc(F)cc3)ccc2O1,.,.,2,.,.
COc1ccc(S(=O)(=O)N(C)C[C@H]2OCCCC[C@@H](C)Oc3ccc(N(C)C)cc3C(=O)N([C@@H](C)CO)C[C@H]2C)cc1,.,.,3,.,.
CCOc1ccc(N(CC(=O)Nc2ccc(C)c(C)c2)S(C)(=O)=O)cc1,4,-45,84*,-73,-101
